Reference: PubChem BioAssay AID1159580 (chemical genetic matrix, 2015)
Out of some 5,500 compounds screened, about 2,000 (36%) were called active. Another 18% or so got no clear call; they are omitted. Rule as the data show it: active = normalized growth mostly below about 0.91 (no sharp cut-off); inconclusive = no clear call, values can overlap the other calls; inactive = mostly above about 0.92. The list shows a part of the results.

Assay: chemical genetic growth profiling, strain panel (AID 1159580);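 also: tested at 20 µM; growth read once vehicle control cultures reached saturation at 30 °C; 1 = growth at the plate median or of vehicle wells; lower values mean less growth of the strain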
Details: growth OD
[1] = S. cerevisiae deletion strains, locus YAL013W, strain DEP1, stronger effect = lower value
[2] = S. cerevisiae deletion strains, locus YBR229C, strain ROT2, stronger effect = lower value
[3] = S. cerevisiae deletion strains, locus YDL101C, strain DUN1, stronger effect = lower value
[4] = S. cerevisiae deletion strains, locus YDL134C, strain PPH21, stronger effect = lower value
[5] = S. cerevisiae deletion strains, locus YDR150W, strain NUM1, stronger effect = lower value
[6] = S. cerevisiae deletion strains, locus YEL061C, strain CIN8, stronger effect = lower value
[7] = S. cerevisiae deletion strains, locus YGR078C, strain PAC10, stronger effect = lower value
[8] = S. cerevisiae deletion strains, locus YHR030C, strain SLT2, stronger effect = lower value
[9] = S. cerevisiae deletion strains, locus YHR087W, strain rtc3, stronger effect = lower value
[10] = S. cerevisiae deletion strains, locus YJL187C, strain SWE1, stronger effect = lower value
[11] = S. cerevisiae deletion strains, locus YJR043C, strain POL32, stronger effect = lower value
[12] = S. cerevisiae deletion strains, locus YJR075W, strain HOC1, stronger effect = lower value
[13] = S. cerevisiae deletion strains, locus YLR039C, strain RIC1, stronger effect = lower value
[14] = S. cerevisiae deletion strains, locus YLR058C, strain SHM2 (second series), stronger effect = lower value
[15] = S. cerevisiae deletion strains, locus YLR085C, strain ARP6, stronger effect = lower value
[16] = S. cerevisiae deletion strains, locus YLR262C, strain YPT6, stronger effect = lower value
[17] = S. cerevisiae deletion strains, locus YML094W, strain GIM5, stronger effect = lower value
[18] = S. cerevisiae deletion strains, locus YMR219W, strain ESC1, stronger effect = lower value
[19] = S. cerevisiae deletion strains, locus YMR263W, strain SAP30, stronger effect = lower value
[20] = S. cerevisiae deletion strains, locus YNL153C, strain GIM3, stronger effect = lower value
[21] = S. cerevisiae deletion strains, locus YNL298W, strain CLA4 (second series), stronger effect = lower value
[22] = S. cerevisiae deletion strains, locus YNL322C, strain KRE1, stronger effect = lower value
[23] = S. cerevisiae deletion strains, locus YNR030W, strain Alg12, stronger effect = lower value
[24] = S. cerevisiae deletion strains, locus YOL006C, strain TOP1, stronger effect = lower value
[25] = S. cerevisiae deletion strains, locus YPL055C, strain LGE1, stronger effect = lower value
[26] = S. cerevisiae deletion strains, locus YPL241C, strain CIN2, stronger effect = lower value
[27] = S. cerevisiae deletion strains, locus YPR135W, strain CTF4, stronger effect = lower value
[28] = S. cerevisiae strains, strain wild type, stronger effect = lower value
[29] = S. cerevisiae deletion strains, locus YGR229C, strain SMI1, stronger effect = lower value
[30] = S. cerevisiae deletion strains, locus YKL190W, strain CNB1, stronger effect = lower value
[31] = S. cerevisiae deletion strains, locus YMR307W, strain GAS1, stronger effect = lower value
[32] = S. cerevisiae deletion strains, locus YNL128W, strain TEP1, stronger effect = lower value

Measured: normalized growth

CCOC(=O)c1sc(SC(C)C)c2c1CCCC2=O
inactive: [1] 0.979 | [2] 0.969 | [3] 0.973 | [5] 1.06 | [7] 0.982 | [9] 0.978 | [11] 1.02 | [12] 0.93 | [14] 0.974 | [16] 0.864 | [17] 0.911 | [18] 0.969 | [19] 1.03 | [20] 0.978 | [22] 0.97 | [24] 0.738 | [25] 1.04 | [27] 0.762 | [28] 0.951
active: [4] 0.82 | [6] 0.795 | [8] 0.53 | [10] 0.851 | [13] 0.785 | [15] 0.646 | [21] 0.835 | [23] 0.884 | [26] 0.801

CCOC(=O)c1sc(S(C)(=O)=O)c2c1CCCC2O (stereo unspecified)
inactive: [1] 1.02 | [2] 1 | [3] 0.995 | [4] 1.01 | [5] 0.95 | [6] 1.02 | [7] 1 | [29] 1 | [8] 1.03 | [9] 0.995 | [11] 0.98 | [12] 1.01 | [30] 1 | [13] 1.05 | [14] 1.01 | [15] 1.08 | [16] 1.04 | [17] 1.03 | [18] 1.01 | [19] 1.04 | [31] 1.08 | [20] 1 | [21] 1.03 | [22] 1.02 | [23] 1.03 | [25] 0.952 | [26] 1.02 | [27] 1.05 | [28] 1.01

Cn1[nH]c(=O)cc1C(=O)NN
inactive: [1] 1 | [2] 1.02 | [3] 1 | [4] 0.996 | [5] 1.01 | [6] 1.03 | [7] 1 | [8] 1.11 | [9] 1 | [10] 0.998 | [11] 1.01 | [12] 0.992 | [13] 0.998 | [14] 0.985 | [15] 0.978 | [16] 1.11 | [17] 0.99 | [18] 1 | [19] 0.991 | [31] 0.899 | [32] 0.981 | [20] 1.05 | [21] 1.03 | [22] 0.995 | [23] 1.01 | [25] 0.995 | [26] 0.992 | [27] 1.12 | [28] 0.986

COC(=O)C1OC(=O)C2OC23C1(C)CCC1C2(C)C(OC(C)=O)CC(OC(C)=O)C(C)(C)C2CC(=O)C13C (stereo unspecified)
inactive: [1] 1.02 | S. cerevisiae deletion strains, locus YBR021W, strain FUR4, stronger effect = lower value 0.914 | [2] 1 | S. cerevisiae deletion strains, locus YCL029C, strain bik1, stronger effect = lower value 0.987 | S. cerevisiae deletion strains, locus YDL035C, strain GPR1, stronger effect = lower value 1 | S. cerevisiae deletion strains, locus YDL074C, strain BRE1, stronger effect = lower value 1.03 | [3] 0.997 | [4] 0.998 | S. cerevisiae deletion strains, locus YDL185W, strain tfp1, stronger effect = lower value 0.962 | S. cerevisiae deletion strains, locus YDL192W, strain arf1, stronger effect = lower value 0.988 | S. cerevisiae deletion strains, locus YDR101C, strain arx1, stronger effect = lower value 0.999 | [5] 0.969 | S. cerevisiae deletion strains, locus YDR162C, strain NBP2, stronger effect = lower value 1.01 | S. cerevisiae deletion strains, locus YDR318W, strain mcm21, stronger effect = lower value 0.988 | S. cerevisiae deletion strains, locus YDR388W, stronger effect = lower value 1 | S. cerevisiae deletion strains, locus YDR502C, strain sam2, stronger effect = lower value 0.996 | [6] 1 | S. cerevisiae deletion strains, locus YER110C, stronger effect = lower value 0.985 | S. cerevisiae deletion strains, locus YER155C, strain BEM2, stronger effect = lower value 0.929 | S. cerevisiae deletion strains, locus YER167W, strain BCK2, stronger effect = lower value 0.984 | S. cerevisiae deletion strains, locus YGL078C, strain dbp3, stronger effect = lower value 0.979 | S. cerevisiae deletion strains, locus YGL086W, strain mad1, stronger effect = lower value 0.982 | S. cerevisiae deletion strains, locus YGL248W, strain PDE1, stronger effect = lower value 0.983 | [7] 1 | S. cerevisiae deletion strains, locus YGR135W, strain pre9, stronger effect = lower value 0.997 | [29] 1 | S. cerevisiae deletion strains, locus YGR252W, strain gcn5, stronger effect = lower value 1.01 | [8] 0.997 | S. cerevisiae deletion strains, locus YHR079C, strain IRE1 (second series), stronger effect = lower value 0.998 | S. cerevisiae deletion strains, locus YHR094C, strain hxt1, stronger effect = lower value 0.972 | S. cerevisiae deletion strains, locus YHR129C, strain ARP1, stronger effect = lower value 1 | S. cerevisiae deletion strains, locus YHR200W, strain rpn10, stronger effect = lower value 0.985 | S. cerevisiae deletion strains, locus YIL066C, strain RNR3, stronger effect = lower value 1 | S. cerevisiae deletion strains, locus YIL073C, strain SPO22, stronger effect = lower value 0.883 | S. cerevisiae deletion strains, locus YIL125W, strain kgd1, stronger effect = lower value 1 | S. cerevisiae deletion strains, locus YIR030C, strain dcg1, stronger effect = lower value 0.998 | S. cerevisiae deletion strains, locus YJL095W, strain BCK1, stronger effect = lower value 1.05 | S. cerevisiae deletion strains, locus YJL134W, strain LCB3, stronger effect = lower value 0.994 | S. cerevisiae deletion strains, locus YJL168C, strain set2, stronger effect = lower value 1 | S. cerevisiae deletion strains, locus YJL187C, strain SWE1 (second series), stronger effect = lower value 0.996 | [11] 0.984 | [12] 1.01 | S. cerevisiae deletion strains, locus YKL009W, strain mrt4, stronger effect = lower value 0.967 | S. cerevisiae deletion strains, locus YKL068W, stronger effect = lower value 0.983 | S. cerevisiae deletion strains, locus YKL085W, strain MDH1 (second series), stronger effect = lower value 0.984 | S. cerevisiae deletion strains, locus YKL085W, strain MDH1, stronger effect = lower value 0.984 | [30] 1 | S. cerevisiae deletion strains, locus YKR001C, strain vps1, stronger effect = lower value 0.983 | [13] 0.963 | S. cerevisiae deletion strains, locus YLR058C, strain SHM2, stronger effect = lower value 1 | S. cerevisiae deletion strains, locus YLR102C, strain apc9, stronger effect = lower value 0.996 | [16] 0.966 | S. cerevisiae deletion strains, locus YLR268W, strain sec22, stronger effect = lower value 0.996 | S. cerevisiae deletion strains, locus YLR330W, strain CHS5, stronger effect = lower value 0.995 | S. cerevisiae deletion strains, locus YLR342W, strain FKS1 (second series), stronger effect = lower value 0.985 | S. cerevisiae deletion strains, locus YLR371W, strain rom2, stronger effect = lower value 0.981 | S. cerevisiae deletion strains, locus YLR418C, strain cdc73, stronger effect = lower value 1.05 | S. cerevisiae deletion strains, locus YML016C, strain PPZ1, stronger effect = lower value 0.997 | S. cerevisiae deletion strains, locus YML032C, strain rad52, stronger effect = lower value 0.977 | S. cerevisiae deletion strains, locus YML124C, strain tub3, stronger effect = lower value 0.992 | S. cerevisiae deletion strains, locus YMR078C, strain ctf18, stronger effect = lower value 0.992 | S. cerevisiae deletion strains, locus YMR223W, strain ubp8, stronger effect = lower value 0.974 | [19] 0.994 | [31] 1 | S. cerevisiae deletion strains, locus YNL067W, strain RPL9B, stronger effect = lower value 0.994 | [32] 1.02 | [20] 1 | S. cerevisiae deletion strains, locus YNL233W, strain BNI4, stronger effect = lower value 1.01 | S. cerevisiae deletion strains, locus YNL250W, strain rad50, stronger effect = lower value 0.987 | S. cerevisiae deletion strains, locus YNL271C, strain bni1, stronger effect = lower value 0.995 | S. cerevisiae deletion strains, locus YNL298W, strain CLA4, stronger effect = lower value 0.985 | S. cerevisiae deletion strains, locus YNL307C, strain MCK1, stronger effect = lower value 0.988 | [22] 1.01 | S. cerevisiae deletion strains, locus YNR052C, strain pop2, stronger effect = lower value 0.986 | [24] 1.04 | S. cerevisiae deletion strains, locus YOL012C, strain htz1 0.841 | S. cerevisiae deletion strains, locus YOL147C, strain pex11, stronger effect = lower value 0.99 | S. cerevisiae deletion strains, locus YOR061W, strain CKA2, stronger effect = lower value 1 | S. cerevisiae deletion strains, locus YOR069W, strain VPS5, stronger effect = lower value 0.996 | S. cerevisiae deletion strains, locus YOR136W, strain idh2, stronger effect = lower value 0.985 | S. cerevisiae deletion strains, locus YOR144C, strain elg1, stronger effect = lower value 0.993 | S. cerevisiae deletion strains, locus YOR184W, strain ser1, stronger effect = lower value 0.966 | S. cerevisiae deletion strains, locus YOR316C, strain cot1, stronger effect = lower value 0.987 | [25] 1 | [26] 0.998 | S. cerevisiae deletion strains, locus YPR119W, strain clb2, stronger effect = lower value 0.996 | S. cerevisiae deletion strains, locus YPR141C, strain kar3, stronger effect = lower value 0.975 | S. cerevisiae deletion strains, locus YPR163C, strain tif3, stronger effect = lower value 0.991 | S. cerevisiae deletion strains, locus YPR167C, strain met16, stronger effect = lower value 0.995 | S. cerevisiae deletion strains, strain wtn01, stronger effect = lower value 0.997 | [28] 0.983

CCN(CC)C(=O)N[C@H]1C=C2c3cccc4[nH]cc(c34)C[C@H]2N(C)C1
inactive: [1] 1.01 | S. cerevisiae deletion strains, locus YAL040C, strain CLN3, stronger effect = lower value 0.999 | S. cerevisiae deletion strains, locus YCL061C, strain MRC1 (second series), stronger effect = lower value 1.01 | S. cerevisiae deletion strains, locus YDR363W, strain ESC2, stronger effect = lower value 1.03 | S. cerevisiae deletion strains, locus YER002W, strain NOP16, stronger effect = lower value 1.01 | [12] 1.02 | [31] 1.01 | S. cerevisiae deletion strains, locus YNL175C, strain NOP13, stronger effect = lower value 0.996 | S. cerevisiae deletion strains, locus YNL197C, strain WHI3, stronger effect = lower value 1.01 | S. cerevisiae deletion strains, locus YNL224C, strain SQS1, stronger effect = lower value 1.02 | [22] 1.01 | S. cerevisiae deletion strains, locus YOR083W, strain WHI5 (second series), stronger effect = lower value 0.999 | [25] 0.998 | [26] 1
